# Reference: the supplement of paper PMC3334620
# In all, about 33,000 sequences were measured (“E-score (-0.5 to 0.5)”: median about -0.01, highest 2% from about 0.26 on). The entries come from a sample that favours the highest values as a whole.
# Biological target: Ste12 (UniProt P13574)
# Assay: PBM E-score (8-mer binding enrichment) (E-score (-0.5 to 0.5)); higher = stronger / more preferred TF binding
# Conditions: protein concentration: 200 nM; construct: GST-DNA-binding domain
# Description: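 Universal 'all 10-mer' protein binding microarrays (Agilent AMADID 015681) probed with GST-tagged S. cerevisiae TFs (full-length or DBD) made by in vitro transcription/translation (PURExpress), about 100-200 nM. Bound TF was detected with fluorescent anti-GST. Each ungapped 8-mer (which stands for itself and its reverse complement) is scored by the PBM enrichment score (E-score), a modified Wilcoxon-Mann-Whitney statistic from -0.5 to +0.5, computed with the Universal PBM Analysis Suite. Scale: above 0.35 generally sequence-specific binding.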
# UniProt P13574, sequence (P13574 whole entry): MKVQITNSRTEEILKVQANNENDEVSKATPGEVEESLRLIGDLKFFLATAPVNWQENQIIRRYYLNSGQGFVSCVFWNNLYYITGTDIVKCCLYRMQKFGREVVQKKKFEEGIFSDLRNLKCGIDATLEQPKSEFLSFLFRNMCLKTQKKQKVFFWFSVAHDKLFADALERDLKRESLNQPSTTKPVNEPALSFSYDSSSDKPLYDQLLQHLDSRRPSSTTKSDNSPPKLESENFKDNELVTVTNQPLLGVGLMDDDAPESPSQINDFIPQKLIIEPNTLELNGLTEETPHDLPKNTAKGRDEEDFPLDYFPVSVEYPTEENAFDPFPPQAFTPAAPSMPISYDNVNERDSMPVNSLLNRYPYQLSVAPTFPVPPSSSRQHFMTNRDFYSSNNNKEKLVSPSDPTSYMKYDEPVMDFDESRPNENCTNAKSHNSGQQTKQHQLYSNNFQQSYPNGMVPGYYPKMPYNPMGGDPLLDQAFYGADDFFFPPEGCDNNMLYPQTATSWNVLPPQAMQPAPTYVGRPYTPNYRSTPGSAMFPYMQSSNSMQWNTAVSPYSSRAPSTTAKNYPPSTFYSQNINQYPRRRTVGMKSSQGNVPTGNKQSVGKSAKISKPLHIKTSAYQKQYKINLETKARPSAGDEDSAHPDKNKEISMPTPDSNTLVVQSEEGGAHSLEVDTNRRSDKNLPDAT
row,Sequence,PBM E-score
1,CATAATAA,0.136
2,CATTTTCC,0.123
3,GCGGAAAA,0.253
4,ACCTAAAT,0.11
5,CCTGAAAA,0.0508
6,CACTGGAA,-0.101
7,GATTTAAA,0.113
8,AGTTTGAA,0.174
9,CCGGGCAA,-0.0289
10,TGGGCCAA,-0.177
11,GTGTATTA,0.25
12,CCCCTCCG,0.171
13,AGCGGGGA,0.111
14,CCCTCCTC,0.0435
15,CGAAACAA,0.349
16,ACCTCCAC,-0.0491
17,GGTAAACA,0.28
18,AGGGCTTC,-0.0834
19,ACGGGAGC,-0.111
20,AGTTTCAC,0.338
21,ATTTTAAA,0.348
22,ATTTGCGG,0.148
23,AAAAACGA,0.272
24,CGGTTTCA,0.452
25,ATAGATCG,0.0199

row,Sequence,PBM E-score
1,CCCCCCCG,-0.257
2,ATTCGAAA,0.286
3,CGAAATAA,0.131
4,AAATTGTA,0.048
5,CGCGCGTC,0.0795
6,ATTTACAC,0.18
7,CCTTTTAC,0.178
8,CAGACATA,0.0544
9,AACAAATG,0.176
10,TGTTAAAA,0.168
11,ACAGCTCG,-0.157
12,ACGTAAAG,0.0191
13,GGATAAAA,0.279
14,AACAATAC,0.0824
15,AAATAAAG,0.172
16,CAAAAGAA,0.156
17,GCAGGTAA,0.0649
18,CCATGAAA,0.252
19,ATGTCTTA,0.134
20,GGGGTGGA,0.00832
21,AGCCTCTC,-0.234
22,AGAAAAAA,0.19
23,CCTCCCCC,-0.134
24,CAATACAG,-0.115
25,GGGTGGGA,0.319

row,Sequence,PBM E-score
1,ATAGGATG,0.149
2,CAACAGCA,0.021
3,AAAATTAA,0.134
4,ATACCACG,0.0272
5,ATAAACTC,0.125
6,GGTAACCA,-0.12
7,GCGTAAAA,0.163
8,ACTAAACC,0.0959
9,AACAATAA,0.301
10,AACTCATG,0.129
11,CGCCCCTA,0.214
12,CTCCTGGA,-0.166
13,AGATCTCA,0.0566
14,GTTTTTAA,0.261
15,GATACAAA,0.134
16,GAGGGCCA,0.0172
17,TACAAACA,0.21
18,AAAACGAA,0.237
19,GAAAGAAA,0.297
20,CAAAAACG,0.177
21,CCCTCCAC,-0.0433
22,AATCAACA,0.29
23,TCGTTGCA,-0.0015
24,GGCAAAAC,0.133
25,CCAACGCG,-0.107

row,Sequence,PBM E-score
1,GTGAGACA,0.256
2,CCCCGCCC,0.347
3,ATCGTTTG,0.0575
4,AAAAAAAA,0.367
5,CGTCGCTC,-0.115
6,GTAGCTAC,-0.201
7,AAAATTTA,0.085
8,AGTCAGTG,-0.0387
9,ACTGGGCC,-0.244
10,ATATGAAC,0.154
11,AAACACTA,0.273
12,GCGCACCC,-0.0102
13,CTGAAACA,0.495
14,GTACCTCA,-0.173
15,AAAAATTC,0.224
16,AATGCTAG,-0.181
17,ATCAGGGG,-0.128
18,GCGGGGAA,0.261
19,CAATTAGA,0.102
20,CTTAGGGA,-0.316
21,AGAATATA,0.0722
22,GCGGCAGA,-0.128
23,ATCAATTG,0.154
24,CCATGCCC,-0.0778
25,AACTCTCC,-0.129

row,Sequence,PBM E-score
1,AGGCGAGA,-0.195
2,CACGAAAA,0.243
3,ATCAAAAA,0.316
4,GCGTTTAA,0.103
5,CAAAATAC,0.115
6,CTCAAAAA,0.178
7,ACGATGAA,0.274
8,ATCCGAAA,0.185
9,CCAACCGA,0.0461
10,CCCCGTAC,-0.0713
11,AGAAAGGA,-0.0699
12,AAGTAAAC,0.0949
13,GATAGAAC,0.0461
14,ACGTTTGG,0.127
15,GTGTAGGA,0.0365
16,CTTTATTA,0.112
17,CGGGTTTC,0.323
18,ATCCGATC,0.162
19,CTGTCAGA,0.0092
20,ATGTCTCG,-0.114
21,AAACTGTA,0.135
22,ATGGGTTC,-0.094
23,AAAAAAGG,0.244
24,CCAAACGG,-0.0425
25,CTGTGTCA,0.0491

row,Sequence,PBM E-score
1,GTTTTCAA,0.32
2,AATGATAT,0.113
3,AGGTTTAG,0.0936
4,AACAAATT,0.268
5,GTCGCGAC,0.389
6,GCCGCTTA,0.0462
7,CACGCGTG,0.221
8,ACATGGAC,-0.00801
9,CTCAAGGA,-0.181
10,GAGTTGTA,-0.0493
11,TTCACCAA,0.0895
12,TGATTTAA,0.266
13,CGAAGAAA,0.195
14,TTACCAAA,0.263
15,AATTTTGA,0.145
16,CTATCAAA,0.186
17,TACTGAAA,0.358
18,CAACTGAA,0.201
19,CAAAAACC,0.128
20,ATGTCTCC,-0.0509
21,GCAATAAA,0.279
22,CTTTCGAA,0.0433
23,AACTGAAA,0.422
24,ATTTTTGG,0.183
25,AAGTGAAA,0.291

row,Sequence,PBM E-score
1,CTGAATCC,0.0117
2,GGAGCTTA,-0.219
3,CGTTGAAA,0.185
4,AGTTGAAA,0.19
5,GTCGAAAC,0.128
6,GCCCCGCA,-0.112
7,CACCCTCC,0.213
8,GACTACAA,-0.102
9,AAAGAAAG,0.19
10,CTCAATCC,0.0296
11,AGAACAAA,0.312
12,AAATAATT,0.294
13,AATATCAC,0.107
14,GGTTTTGA,0.111
15,TACAAATA,0.218
16,ATGGGAAG,-0.0232
17,GCTCTACC,-0.167
18,AAGAAATC,-0.0981
19,CAGTTTCG,0.181
20,CCCAGCGA,-0.0316
21,ACGTTTCG,0.297
22,ACACCATG,-0.108
